Values joined by “and” are separate entries in the source; they are usually repeats but may differ in a detail not shown here. Equal entries are not always repeated. Screen size: about 5,500 compounds; about 2,000 (36%) were called active. About 18% were inconclusive and are not listed. Rule as the data show it: active = normalized growth mostly below about 0.91 (no sharp cut-off); inconclusive = no clear call, values can overlap the other calls; inactive = mostly above about 0.92. The list shows a part of the results.
Assay: chemical genetic growth profiling, strain panel (AID 1159580);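 also: tested at 20 µM; growth read once vehicle control cultures reached saturation at 30 °C; 1 = growth at the plate median or of vehicle wells; lower values mean less growth of the strain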
Settings: S. cerevisiae deletion strains, growth OD

Measured: normalized growth

CNCCC(Oc1ccc(C(F)(F)F)cc1)c1ccccc1 (stereo unspecified)
inactive: locus YAL013W, strain DEP1, hits give low values 1 and 1.01 | locus YAL021C, strain ccr4, hits give low values 0.994 | locus YAL026C, strain drs2, hits give low values 0.991 | locus YAL030W, strain snc1, hits give low values 0.987 | locus YAL040C, strain CLN3, hits give low values 1.01 | locus YBL061C, strain skt5, hits give low values 0.986 | locus YBR009C, strain hhf1, hits give low values 0.99 | locus YBR021W, strain FUR4, hits give low values 0.967 | locus YBR023C, strain chs3, hits give low values 0.986 | locus YBR171W, strain sec66, hits give low values 0.991 | locus YBR229C, strain ROT2, hits give low values 1.01 | locus YBR231C, strain swc5, hits give low values 0.986 | locus YBR279W, strain paf1, hits give low values 0.985 | locus YCL011C, strain gbp2, hits give low values 0.991 | locus YCL016C, strain dcc1, hits give low values 0.995 | locus YCL029C, strain bik1, hits give low values 0.99 | locus YCL061C, strain MRC1 (second series), hits give low values 0.983 | locus YCL061C, strain MRC1, hits give low values 0.985 | locus YCL069W, strain vba3, hits give low values 0.998 | locus YCR088W, strain abp1, hits give low values 0.995 | locus YDL005C, strain med2, hits give low values 0.99 | locus YDL035C, strain GPR1, hits give low values 0.987 | locus YDL040C, strain nat1, hits give low values 0.985 | locus YDL074C, strain BRE1, hits give low values 0.993 | locus YDL101C, strain DUN1, hits give low values 1.02 | locus YDL134C, strain PPH21, hits give low values 1.01 | locus YDL185W, strain tfp1, hits give low values 1 | locus YDL192W, strain arf1, hits give low values 1 | locus YDR001C, strain nth1, hits give low values 0.998 | locus YDR069C, strain doa4, hits give low values 0.944 | locus YDR101C, strain arx1, hits give low values 0.987 | locus YDR150W, strain NUM1, hits give low values 1.01 | locus YDR159W, strain sac3, hits give low values 1 | locus YDR162C, strain NBP2, hits give low values 0.992 | locus YDR195W, strain ref2 0.995 | locus YDR297W, strain sur2, hits give low values 0.995 | locus YDR318W, strain mcm21, hits give low values 0.996 | locus YDR334W, strain swr1, hits give low values 0.987 | locus YDR335W, strain msn5, hits give low values 1 | locus YDR363W, strain ESC2, hits give low values 1.02 | locus YDR388W, hits give low values 0.93 | locus YDR392W, strain spt3, hits give low values 0.996 | locus YDR502C, strain sam2, hits give low values 0.991 | locus YEL003W, strain gim4, hits give low values 0.999 | locus YEL037C, strain rad23, hits give low values 0.993 | locus YEL061C, strain CIN8 (second series), hits give low values 0.998 | locus YEL061C, strain CIN8, hits give low values 1.01 | locus YER002W, strain NOP16, hits give low values 1 | locus YER015W, strain faa2, hits give low values 0.997 | locus YER016W, strain bim1, hits give low values 0.992 | locus YER110C, hits give low values 0.994 | locus YER111C, strain swi4, hits give low values 0.981 | locus YER155C, strain BEM2 (second series), hits give low values 1.01 | locus YER155C, strain BEM2, hits give low values 1.01 | locus YER167W, strain BCK2, hits give low values 1.01 | locus YFR010W, strain ubp6, hits give low values 0.972 | locus YGL078C, strain dbp3, hits give low values 0.99 | locus YGL086W, strain mad1, hits give low values 1 | locus YGL167C, strain pmr1, hits give low values 0.987 | locus YGL173C, strain kem1, hits give low values 0.982 | locus YGL227W, strain vid30, hits give low values 0.982 | locus YGL240W, strain doc1, hits give low values 0.975 | locus YGL248W, strain PDE1, hits give low values 1.02 | locus YGL253W, strain hxk2, hits give low values 0.977 | locus YGR078C, strain PAC10, hits give low values 0.948 and 0.983 | locus YGR135W, strain pre9, hits give low values 0.986 | locus YGR229C, strain SMI1, hits give low values 0.949 | locus YGR252W, strain gcn5, hits give low values 0.923 | locus YHR013C, strain ard1, hits give low values 0.922 | locus YHR027C, strain rpn1, hits give low values 0.991 | locus YHR030C, strain SLT2, hits give low values 1.01 and 1 | locus YHR079C, strain IRE1 (second series), hits give low values 0.997 | locus YHR079C, strain IRE1, hits give low values 1.03 | locus YHR094C, strain hxt1, hits give low values 1 | locus YHR129C, strain ARP1, hits give low values 1.02 | locus YHR142W, strain chs7, hits give low values 0.992 | locus YHR200W, strain rpn10, hits give low values 0.993 | locus YIL066C, strain RNR3, hits give low values 1.01 | locus YIL073C, strain SPO22, hits give low values 1.25 | locus YIL125W, strain kgd1, hits give low values 0.997 | locus YIR030C, strain dcg1, hits give low values 1 | locus YJL092W, strain hpr5, hits give low values 0.986 | locus YJL095W, strain BCK1 (second series), hits give low values 0.992 | locus YJL095W, strain BCK1, hits give low values 0.99 and 0.988 | locus YJL115W, strain asf1, hits give low values 0.993 | locus YJL129C, strain trk1, hits give low values 1.01 | locus YJL134W, strain LCB3, hits give low values 1 | locus YJL154C, strain vps35, hits give low values 1.01 | locus YJL164C, strain tpk1, hits give low values 0.987 | locus YJL166W, strain qcr8, hits give low values 0.99 | locus YJL168C, strain set2, hits give low values 0.993 | locus YJL187C, strain SWE1 (second series), hits give low values 1.02 | locus YJL187C, strain SWE1, hits give low values 0.986 | locus YJR043C, strain POL32, hits give low values 1 | locus YJR066W, strain TOR1, hits give low values 0.988
active: locus YDR137W, strain rgp1, hits give low values 1.2 [resistant]
